Data: PubChem BioAssay (Tox21)
Where “and” joins values, the source holds several entries; their conditions need not be identical. Identical values can stand only once. Inconclusive results are not listed. Entries that show only a call come without a potency. The source holds several records for some structures; these can differ, active in one and inactive in another. Calls of active or inactive are those of the source. Calls follow the shape of the dose curve; as a rule, active = well fitted cell-killing curve with a large enough effect in the repeat runs; inconclusive = weak or mixed curves, or effect the other way; inactive = no such curve, though single readings can be large or run the other way.

assay: qHTS assay for identifying genotoxic compounds that show differential cytotoxicity against isogenic chicken DT40 cell lines with known DNA damage response pathways - Rev3 mutant cell line (AID 743014); details: chicken DT40 Rev3-/- viability, CellTiter-Glo, 40 h; series mostly up to 68.4 µM; activity, negative = cytotoxicity: at the top concentration; also: nearly all actives have a fitted effect of over 55% in size
Excerpt: National Center for Advancing Translational Sciences [NCATS]
NIH Chemical Genomics Center [NCGC]
U.S. Environmental Protection Agency [EPA]
National Institutes of Environmental Health Sciences [NIEHS]
National Toxicology Program [NTP]
U.S. Food and Drug Administration [FDA]
DNA repair pathways play a critical role in cellular homeostasis by repairing DNA damage induced by endogenous processes and xenobiotics. Isogenic chicken DT40 cell lines deficient in different DNA repair pathways can be used to identify genotoxic compounds and aid in characterizing the nature of the DNA damage induced. Two DNA repair-deficient cell lines with disrupted genes, Rad54/Ku70 or Rev3, were used to screen the Tox21 10K compound library. Possible genotoxicity was based on the presence of a significant increase in cytotoxicity in one or more of the DNA repair-deficient cell lines compared to that observed in the parental DNA repair-proficient cell line. CellTiter Glo viability assay (Promega, Madison, WI) was used to measure cell viability in these cells after compound treatment. This assay includes the data from the Rev3 mutant cell line.
Tox21 Assay Protocol Summary:
300 DT40 mutant cells in 5 uL/well were dispensed into white, solid-bottom 1536-well plates using a Multidrop Combi (ThermoFisher Scientific, Waltham, MA) dispenser. After the assay plates were incubated at 37 C/5% CO2 for approximately 0.5 hour, 23 nL of compounds dissolved in DMSO, positive controls or DMSO only was transferred into the assay plate by a pintool work station (Kalypsys, San Diego, CA). The assay plates were incubated at 37 C/5% CO2 for 40 hours. After 5 uL per well of CellTiter-Glo reagent was added into each well of the assay plates, the plates were incubated for 30 min at room temperature and the luminescence intensity of the plates was measured using a ViewLux (PerkinElmer, Shelton, CT) plate reader.
Potency is read from the fitted curve at half-maximal effect.

SMILES	Potency	activity, negative = cytotoxicity
Cc1ccc(C)c(S(=O)(=O)O)c1	inactive	
CCCOC(=O)NCCCN(C)C	inactive	
N[C@@H](Cc1cc(I)c(Oc2ccc(O)c(I)c2)c(I)c1)C(=O)O	23.7 µM (active) and inactive	
CC(CN1c2ccccc2Sc2ccccc21)N(C)C (stereo not given)	26.6 µM (active) and 27.6 µM (active) and 24.3 µM (active)	
COCN(COC)c1nc(N(COC)COC)nc(N(COC)COC)n1	inactive	
CCc1cccc(O)c1	inactive	
CCCCCCC(=O)O	inactive	
Oc1ccc(Cc2ccccc2O)cc1		-0.0169% (inactive)
OB(O)O	inactive	
Nc1cccc(C(F)(F)F)c1	inactive	
Cc1cc(C)c(O)c(C)c1	inactive	
CCCCCC(C)=O	inactive	
CC(=O)c1nccs1	inactive	
Cc1ccc([N+](=O)[O-])cc1N	inactive	
OCc1ccc(Cl)cc1Cl	inactive	
COc1ccccc1[N+](=O)[O-]	inactive	
CCCCCNCCCCC	inactive	
O=C1CCCCCCCCCCC1	inactive	
O=C1O[C@H]([C@H](O)CO)C(O)=C1O	inactive	
CCCCC(CC)COC(=O)c1ccc(C(=O)OCC(CC)CCCC)cc1 (stereo not given)		-6.38% (inactive)

SMILES	Potency	activity, negative = cytotoxicity
CCn1cc(C(=O)O)c(=O)c2cc3c(cc21)OCO3		0.612% [at 95 µM] (inactive)
Cc1nnc(NS(=O)(=O)c2ccc(N)cc2)s1	inactive	
CCCCCCCCCCCC(=O)N(C)CC(=O)O	66.4 µM (active)	3.78% [at 8.53 µM] (inactive)
C=C(CC(=O)O)C(=O)O		7.8% [at 95 µM] (inactive)
Brc1ccc(Oc2ccc(Br)cc2)cc1	inactive	
C=CC(=O)NCOCCCC		6.68% (inactive)
Cc1cccc(C)c1[N+](=O)[O-]	inactive	
COC(=O)OC		4.33% (inactive)
Cc1ccc(Cl)cc1	inactive	
CCCCC(=O)O	inactive	
COc1cc(NC(=O)CC(C)=O)c(OC)cc1Cl		12.5% [at 95 µM] (inactive)
CCc1cccc(CC)c1N		5.84% [at 95 µM] (inactive)
CCOC(=O)CC(=O)OCC	inactive	
NC1CCCCC1N (stereo not given)		10.7% [at 95 µM] (inactive)
C1CCCNCC1	inactive	
C[Si](C)(C)N[Si](C)(C)C	inactive	
COc1ccc(N)c(OC)c1	inactive	
O=C(c1ccccc1)c1ccc(O)c(O)c1O	61.1 µM (active)	
CC/C=C(\C(=O)N[C@@H]1C(=O)N2C(C(=O)OCOC(=O)C(C)(C)C)=C(COC(N)=O)CS[C@H]12)c1csc(N)n1	inactive	
